An excerpt weighted towards active compounds, which were near 4.8% of everything screened.
HIF act – HIF pathway transcriptional activators, primary screen, cell-based, U2OS HRE-luciferase, luminescence; U2OS HRE-luciferase reporter; normalized: DMSO 0%, desferrioxamine 100%; activation, % at 7.5 µM (by protocol); 0.32% of 300,000 active;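 active = mean activation of at least 10% of the iron chelator positive control signal, with at least half of replicates also reaching 10%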
SUMO Mot1 rescue – yeast Mot1-301 growth rescue at high temperature, primary screen, SUMOylation pathway inhibitor project, S. cerevisiae, ATP luminescence, 38.5C; growth rescue, % at 18.8 µM; 1% of 320,000 active; S. cerevisiae Mot1-301 growth rescue; percent above DMSO median, 100 means doubled;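 active = every valid replicate shows activation above 250% relative to neutral control wells; inactive = the rest, any valid replicate at or below 250%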
AI-2 QS mod – Vibrio harveyi AI-2 quorum sensing modulators, primary screen, JMH597 strain, luminescence/OD600 ratio; 0.4% of 300,000 active; Vibrio harveyi JMH597 AI-2 luminescence/OD600 ratio, 9 h; hits give low values; strain lacks LuxN and CqsS sensors; 0 = neutral-control median; activity change, % at 7.5 µM; in the data active = activity change below about -75%, passing the limit was not always enough;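 also: luminescence divided by OD600 gain over 9 h not by final OD600 alone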
ALR inh – inhibitors of human ALR sulfhydryl oxidase, primary screen, biochemical, H2O2 detection, HRP-luminol luminescence, single point; inhibition, % (test concentration not listed); AID 485317, 2010; 3.8% of 290,000 active; FAD-linked sulfhydryl oxidase ALR (Homo sapiens), P55789; purified ALR, DTT oxidation;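 active = mean replicate inhibition above about 79%, with every replicate also reaching it, limit read from the data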
Target sequence (P55789 whole entry, looked up): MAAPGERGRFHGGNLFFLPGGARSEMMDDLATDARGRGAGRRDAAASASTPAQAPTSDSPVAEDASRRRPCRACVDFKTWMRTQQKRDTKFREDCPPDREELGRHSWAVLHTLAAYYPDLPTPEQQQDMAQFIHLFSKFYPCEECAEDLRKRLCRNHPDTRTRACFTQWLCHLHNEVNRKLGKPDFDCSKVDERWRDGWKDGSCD
Yeast Mot1 SUMO – growth restoration of Mot1-301 yeast on galactose, dose response, SUMO pathway inhibitor project, whole organism, S. cerevisiae, ATP luminescence, cherry-picked samples; AID 493004, 2010; growth activity, percent, % at 42 µM; 2,300 tested, under 10 active; S. cerevisiae Mot1-301 galactose growth, 24 h; -100 = growth of slx-deleted rescue strain; shares compounds with SUMO Mot1 rescue;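 active = Signal drops as the depositor expects, and the fitted half-maximal dose is no more than ten times the top valid tested dose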;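 also: more negative values mean stronger growth rescue toward the control strain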
Of the large screens only hits and unclear results are named; the others gave an inactive call (follow-up assays come after a bar, where shown).

CC(CN1CCOCC1)OC(=O)c1cccc(Cl)c1 (configuration not stated)	none
OCCN1CCN(C2CCC(c3ccc(F)cc3)c3ccc(F)cc32)CC1 (configuration not stated)	none (no result: ALR inh)
Clc1ccc(/C=C/c2ncc[nH]2)c(Cl)c1	none
O=C(COC(=O)c1cc[n+]([O-])cc1)Nc1ccc(Br)cc1	none (no result: HIF act, AI-2 QS mod)
O=C(CSc1nc(-c2ccccc2)cc(=O)[nH]1)Nc1ccc(Br)cc1	SUMO Mot1 rescue 423 | Yeast Mot1 SUMO inactive
Cc1cc(N2CCN(C)CC2)nc2ccc(NC(=S)N3CCC4(CC3)OCCO4)cc12	SUMO Mot1 rescue active (no result: ALR inh) | Yeast Mot1 SUMO inactive
CCCCC(=O)NC(=S)Nc1cccc(C(=O)O)c1	SUMO Mot1 rescue active | Yeast Mot1 SUMO inactive
CCOc1ccc(C(=O)c2cccs2)cc1	SUMO Mot1 rescue 386.6 | Yeast Mot1 SUMO inactive
Cc1cc(NS(=O)(=O)c2ccc(CC(C)C)cc2)no1	none
COC(=O)c1cc(Cl)c(NC(=O)C(C)C)cc1OC	SUMO Mot1 rescue 661 (no result: ALR inh) | Yeast Mot1 SUMO inactive
O=C(NCc1ccco1)c1cc(=O)c2ccccc2o1	none
CC(C)C(NC(=S)Nc1ccccc1)C(=O)O (configuration not stated)	SUMO Mot1 rescue 956 | Yeast Mot1 SUMO inactive
O=C(O)c1c(C(=O)O)c(-c2ccc(F)cc2)n2c1CCC2	SUMO Mot1 rescue 498.6 (no result: ALR inh) | Yeast Mot1 SUMO inactive
C=CCNC(=O)NC(=O)COC(=O)CCCSc1nc2ccccc2[nH]1	SUMO Mot1 rescue 612 | Yeast Mot1 SUMO inactive
CCCCC[C@@H]1C=C(C(=O)O)[C@H](c2ccc(OC)c(OC)c2)N1S(=O)(=O)c1ccc(C)cc1	none (no result: HIF act, AI-2 QS mod, ALR inh)
Cc1ccc(C(=O)/C=C/Nc2ccccc2C(N)=O)cc1	SUMO Mot1 rescue 481 | Yeast Mot1 SUMO inactive
CC(=O)Nc1cccc(NC(=O)CSc2n[nH]c(-c3ccccc3)n2)c1	none (no result: HIF act, AI-2 QS mod)
S=c1[nH]nc(-c2ccncc2)n1/N=C/C=C/c1ccco1	none
COc1cc(C(=O)NCCOc2cc(C)cc(C)c2)cc(OC)c1OC	SUMO Mot1 rescue 631.4 | Yeast Mot1 SUMO inactive
Cn1ccnc1COc1ccc(/C=N/O)cc1	none (no result: ALR inh)
O=C(COc1coc(CN2CCCc3ccccc32)cc1=O)Nc1cccc([N+](=O)[O-])c1	none
CCOc1ccccc1NC(=O)C(OC(=O)c1ccc(NC(=O)CC#N)cc1)c1ccccc1 (configuration not stated)	none (no result: ALR inh)
CN(CC(=O)Nc1ccccc1Cl)C(=O)COC(=O)c1ccccc1[N+](=O)[O-]	none
O=C1COc2ccc(C(=O)COC(=O)c3ccco3)cc2N1	none
CN(Cc1ccc2c(c1)OCO2)C(=O)c1cc(-c2ccccc2)c(N2CCOCC2)s1	none (no result: HIF act, AI-2 QS mod)
O=C(COc1ncnc2ccccc12)Nc1cc([N+](=O)[O-])ccc1F	none
COc1ccc(Cn2nnnc2C(c2ccc3ncccc3c2)N2CCN(C3CCCCC3)CC2)cc1 (configuration not stated)	none
O=C(Cc1cccs1)N1CCCC(c2nc3c(nnn3Cc3cccc(Cl)c3)c(=O)[nH]2)C1 (configuration not stated)	none
CN(CC(=O)NCCc1ccccc1)S(=O)(=O)c1cccc2nsnc12	none
COc1ccc(NC2=C(C)C(=O)CC2)cc1	SUMO Mot1 rescue 594 | Yeast Mot1 SUMO inactive
CC(C)NS(=O)(=O)c1ccc(NC(=O)C(C)OC(=O)CCC2CCCC2)cc1 (configuration not stated)	none (no result: HIF act, AI-2 QS mod, ALR inh)
COCCN1CCN(C(=O)c2cc(COc3ccc(F)c(F)c3)on2)CC1	none
COc1ccc(CN2CCCCCC2)cc1	SUMO Mot1 rescue 486.7 | Yeast Mot1 SUMO inactive
O=c1oc2cc(S(=O)(=O)NCCCO)ccc2c2ccc(S(=O)(=O)NCCCO)cc12	SUMO Mot1 rescue 460.8 | Yeast Mot1 SUMO inactive
O=C(NCC(F)(F)F)c1ccc(S(=O)(=O)N2CCN(C(=O)C3CCCO3)CC2)cc1 (configuration not stated)	none (no result: HIF act, AI-2 QS mod)
CCN(CC(=O)N1CCCCCC1)S(=O)(=O)c1ccc(Cl)cc1	SUMO Mot1 rescue active | Yeast Mot1 SUMO inactive
CCN(CC)c1ccc(N2C(=NC(=O)C3CC3)SC3CS(=O)(=O)CC32)cc1 (configuration not stated)	none
O=S(=O)(Nc1ccc(N2CCOCC2)cc1)c1cccs1	SUMO Mot1 rescue 579, ALR inh 98 | Yeast Mot1 SUMO inactive
CCSc1nnc(NC(=O)CSc2sc3c(O)cc(=O)[nH]c3c2C#N)s1	none
CCOC(=O)CSc1nc2ccccc2c(=O)n1C1CCCC1	none
CCC(CO)Oc1cc(NC(=O)c2ccccc2Cl)c2ncn(C(C)C)c2c1 (configuration not stated)	none (no result: HIF act, AI-2 QS mod)
CCCCCCNc1c(C(=O)OCC)c(=O)[nH]c2ccccc12	SUMO Mot1 rescue 777.7 | Yeast Mot1 SUMO inactive
CN(C)CCN(Cc1ccc(Cl)cc1)c1ccccn1	SUMO Mot1 rescue 558 | Yeast Mot1 SUMO inactive
COc1ccccc1C(=O)NC(=S)Nc1ccc(NC(=O)c2ccco2)cc1	none
CCCCn1c(SCC(=O)NC(C)CC)nc2ccc(N3CCOCC3)cc2c1=O (configuration not stated)	none
COc1ccc(NC(=O)CSc2nnc3ccc(-c4cccnc4)nn23)c(OC)c1	none
COc1ccc(CCNC(=O)CCC(=O)n2ncc3ccc(Cl)cc32)cc1OC	none
O=C(CSc1nc2ccc(Cl)cc2[nH]1)NCc1ccco1	SUMO Mot1 rescue 358.5 | Yeast Mot1 SUMO inactive
CCOc1ccc(-n2cc(C(=O)NCCOC)c3cc(OC)c(OC)cc3c2=O)cc1	SUMO Mot1 rescue 810 | Yeast Mot1 SUMO inactive
C/C(=N\Nc1ccccn1)c1ccc2c(c1)OCO2	none
N=c1c2c(n(Cc3ccc(Cl)c(Cl)c3)c3c1CCC3)CCCC2	SUMO Mot1 rescue active | Yeast Mot1 SUMO inactive
COc1ccccc1CCNC(=O)CSc1nc(=O)[nH]c2c1CCC2	none
COc1ccc(OCC(O)CN2CC(C)OC(C)C2)cc1 (configuration not stated)	none
O=C(c1ccccc1)c1cccs1	none
CCCOC(=O)c1ccc(O)c(OC)c1	SUMO Mot1 rescue 397.6 | Yeast Mot1 SUMO inactive
O=C(COC(=O)c1ccccc1SCC(=O)N1CCCC1)NC1CCCCC1	SUMO Mot1 rescue 792.0 | Yeast Mot1 SUMO inactive
O=C(COc1ccccc1F)Nc1ccc(S(=O)(=O)N2CCCC2)cc1	none (no result: HIF act, AI-2 QS mod, ALR inh)

From PubChem BioAssay
